Holding throughout (test): log2 fold change, soluble protein after heating vs DMSO (PISA); higher = thermal stabilisation; K562 cells, 10 uM, 30 min; active = over 0.2 and 3.5 SD of the protein, either way, in both replicates (recomputed)
Compound in test [1]: NC(=O)Nc1cc(-c2cccc(F)c2)sc1C(=O)N[C@H]1CCCNC1
Put shortly: (§1)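 K562 cells at 2×10^6 cells/mL were treated for 30 min with 10 μM compound, and aliquots were heated for 3 min over 48°C-58°C before pooling. Extraction used PBS with 0.5% NP-40 at 4°C, and soluble protein was the supernatant after 21,000xg for 90 min, measured by TMTpro 16plex LC-MS/MS with channel sums equalised. Thermal stability values, relative to control samples and from duplicates, are log2 fold changes.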

Compound in test [2]: NC(=O)c1cnc(N[C@@H]2CCCC[C@@H]2N)nc1Nc1cccc(-n2nccn2)c1
The procedure, abridged: as §1

Compound in test [3]: NC1(c2ccc(-c3nc4ccn5c(=O)[nH]nc5c4cc3-c3ccccc3)cc2)CCC1
Put shortly:
as §1

Compound in test [4]: NCC(=O)Nc1ccc(-n2nc(C(F)(F)F)cc2-c2ccc3c(ccc4ccccc43)c2)cc1
The procedure, abridged: as §1

Compound in the next test: Nc1ccccc1NC(=O)c1ccc(CNC(=O)OCc2cccnc2)cc1 [entinostat]
The procedure, abridged:
as §1

Compound in another test: O=C(CCCCCCC(=O)Nc1ccccc1)NO [vorinostat]
Put shortly:
as §1

Compound in a further test: O=C(CCCCCCNC(=O)c1cnc(N(c2ccccc2)c2ccccc2Cl)nc1)NO [citarinostat]
The procedure, abridged:
as §1

Compound in the next test: O=C(O)c1ccc2c(c1)nc(Nc1cccc(Cl)c1)c1ccncc12 [silmitasertib]
The procedure, abridged:
as §1

Compound in test [5]: O=C1NC(=O)C(c2cnc3ccccn23)=C1c1cn2c3c(cc(F)cc13)CN(C(=O)N1CCCCC1)CC2
Put shortly: as §1

Compound in test [6]: c1cc(OCCN2CCCCC2)cc(-c2n[nH]c3ccc(-c4nnc[nH]4)cc23)c1
The procedure, abridged: as §1

Compound in the next test: c1cn2cc(-c3ccc4cn[nH]c4c3)nc(Nc3ccc(N4CCOCC4)cc3)c2n1 [entospletinib]
The procedure, abridged: as §1

Targets with a hit are over-represented here; the source holds about 7,900 in all. About 0.6% of all pairs of compound and target were hits. A number with no mark means an inactive call.

Chain of UniProt P35219 (P35219 whole entry, looked up): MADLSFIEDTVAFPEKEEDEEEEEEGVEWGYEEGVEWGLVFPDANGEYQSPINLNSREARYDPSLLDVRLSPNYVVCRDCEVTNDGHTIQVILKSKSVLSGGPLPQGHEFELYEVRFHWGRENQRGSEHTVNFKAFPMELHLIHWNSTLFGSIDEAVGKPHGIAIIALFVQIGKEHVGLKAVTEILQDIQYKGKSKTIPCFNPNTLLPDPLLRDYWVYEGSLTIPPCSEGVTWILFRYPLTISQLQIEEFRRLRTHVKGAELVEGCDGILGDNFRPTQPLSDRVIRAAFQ
Chain of UniProt Q7L3B6 (Q7L3B6 whole entry, looked up): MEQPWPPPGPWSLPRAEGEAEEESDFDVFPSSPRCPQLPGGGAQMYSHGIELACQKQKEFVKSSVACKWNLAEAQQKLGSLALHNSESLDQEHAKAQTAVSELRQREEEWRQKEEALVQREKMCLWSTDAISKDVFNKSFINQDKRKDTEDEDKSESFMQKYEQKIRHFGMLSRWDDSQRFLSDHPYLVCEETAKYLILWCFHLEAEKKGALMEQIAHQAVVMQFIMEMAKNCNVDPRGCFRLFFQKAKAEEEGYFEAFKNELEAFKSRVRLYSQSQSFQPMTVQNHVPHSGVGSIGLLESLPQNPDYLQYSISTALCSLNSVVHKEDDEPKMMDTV
Chain of UniProt O75390 (O75390 whole entry, looked up): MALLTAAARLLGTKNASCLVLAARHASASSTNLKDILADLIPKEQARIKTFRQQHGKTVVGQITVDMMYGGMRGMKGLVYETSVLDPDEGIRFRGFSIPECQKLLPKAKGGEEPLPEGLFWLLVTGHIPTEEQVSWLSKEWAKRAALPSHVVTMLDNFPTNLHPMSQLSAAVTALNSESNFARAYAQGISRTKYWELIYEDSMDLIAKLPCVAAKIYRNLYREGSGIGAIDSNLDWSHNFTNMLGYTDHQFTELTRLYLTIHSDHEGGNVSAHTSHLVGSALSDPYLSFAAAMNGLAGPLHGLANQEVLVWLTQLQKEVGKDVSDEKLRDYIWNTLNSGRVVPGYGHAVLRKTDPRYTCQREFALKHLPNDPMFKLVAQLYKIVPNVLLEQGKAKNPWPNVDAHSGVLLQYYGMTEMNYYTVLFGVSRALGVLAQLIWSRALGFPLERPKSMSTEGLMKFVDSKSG
Chain of UniProt Q9UNS2 (Q9UNS2 whole entry, looked up): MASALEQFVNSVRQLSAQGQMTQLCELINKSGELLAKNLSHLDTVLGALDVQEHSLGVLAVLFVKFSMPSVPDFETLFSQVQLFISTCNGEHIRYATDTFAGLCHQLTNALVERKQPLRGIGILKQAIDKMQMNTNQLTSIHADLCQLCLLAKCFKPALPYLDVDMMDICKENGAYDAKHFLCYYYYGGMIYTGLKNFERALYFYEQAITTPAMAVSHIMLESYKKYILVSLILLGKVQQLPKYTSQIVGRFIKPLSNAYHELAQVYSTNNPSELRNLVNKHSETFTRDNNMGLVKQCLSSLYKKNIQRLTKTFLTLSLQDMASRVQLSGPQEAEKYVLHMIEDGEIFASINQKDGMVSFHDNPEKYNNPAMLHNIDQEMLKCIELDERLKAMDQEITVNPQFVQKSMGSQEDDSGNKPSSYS
Chain of UniProt P21127 (P21127 whole entry, looked up): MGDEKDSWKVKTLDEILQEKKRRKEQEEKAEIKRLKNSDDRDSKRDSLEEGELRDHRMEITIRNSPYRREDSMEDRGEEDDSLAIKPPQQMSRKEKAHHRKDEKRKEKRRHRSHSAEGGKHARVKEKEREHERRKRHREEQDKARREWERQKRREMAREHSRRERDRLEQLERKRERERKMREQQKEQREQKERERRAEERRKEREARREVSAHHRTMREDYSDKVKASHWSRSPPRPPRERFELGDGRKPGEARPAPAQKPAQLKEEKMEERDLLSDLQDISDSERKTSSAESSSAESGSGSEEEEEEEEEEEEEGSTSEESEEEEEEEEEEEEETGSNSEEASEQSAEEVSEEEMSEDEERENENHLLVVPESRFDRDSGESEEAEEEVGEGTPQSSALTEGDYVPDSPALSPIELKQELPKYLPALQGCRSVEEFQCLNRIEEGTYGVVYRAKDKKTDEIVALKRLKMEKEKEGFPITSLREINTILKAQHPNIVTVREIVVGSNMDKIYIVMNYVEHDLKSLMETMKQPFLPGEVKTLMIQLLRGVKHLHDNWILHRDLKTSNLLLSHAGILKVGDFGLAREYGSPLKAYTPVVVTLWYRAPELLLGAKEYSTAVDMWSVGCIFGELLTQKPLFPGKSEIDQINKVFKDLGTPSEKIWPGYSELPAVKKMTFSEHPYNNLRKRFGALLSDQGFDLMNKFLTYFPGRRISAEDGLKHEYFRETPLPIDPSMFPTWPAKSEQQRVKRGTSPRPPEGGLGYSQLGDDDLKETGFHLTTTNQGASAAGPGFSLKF
Chain of UniProt O75794 (O75794 whole entry, looked up): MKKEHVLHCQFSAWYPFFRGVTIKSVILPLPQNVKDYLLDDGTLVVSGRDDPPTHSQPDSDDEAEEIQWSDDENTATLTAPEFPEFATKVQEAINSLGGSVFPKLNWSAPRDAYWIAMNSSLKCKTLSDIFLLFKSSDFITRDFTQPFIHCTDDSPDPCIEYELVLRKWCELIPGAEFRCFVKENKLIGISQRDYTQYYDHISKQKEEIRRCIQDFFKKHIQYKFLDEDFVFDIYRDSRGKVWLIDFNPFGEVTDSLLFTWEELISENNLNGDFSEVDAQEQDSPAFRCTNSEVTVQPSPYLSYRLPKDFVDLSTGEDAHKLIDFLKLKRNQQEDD
Chain of UniProt Q16630 (Q16630 whole entry, looked up): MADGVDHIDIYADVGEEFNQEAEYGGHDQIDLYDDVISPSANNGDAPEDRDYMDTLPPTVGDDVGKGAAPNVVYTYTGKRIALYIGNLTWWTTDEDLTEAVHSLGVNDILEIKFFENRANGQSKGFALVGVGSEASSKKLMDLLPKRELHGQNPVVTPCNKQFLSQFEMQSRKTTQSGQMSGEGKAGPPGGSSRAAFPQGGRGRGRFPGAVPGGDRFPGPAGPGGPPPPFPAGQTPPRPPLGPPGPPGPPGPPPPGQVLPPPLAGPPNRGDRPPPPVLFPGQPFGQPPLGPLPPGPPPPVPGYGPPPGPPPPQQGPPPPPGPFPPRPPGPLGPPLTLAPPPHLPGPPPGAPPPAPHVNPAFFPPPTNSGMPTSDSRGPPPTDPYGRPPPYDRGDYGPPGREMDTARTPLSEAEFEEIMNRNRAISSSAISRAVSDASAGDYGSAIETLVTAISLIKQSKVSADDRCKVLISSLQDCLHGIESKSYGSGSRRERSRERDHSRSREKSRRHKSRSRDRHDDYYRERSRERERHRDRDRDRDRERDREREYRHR
Chain of UniProt Q92851 (Q92851 whole entry, looked up): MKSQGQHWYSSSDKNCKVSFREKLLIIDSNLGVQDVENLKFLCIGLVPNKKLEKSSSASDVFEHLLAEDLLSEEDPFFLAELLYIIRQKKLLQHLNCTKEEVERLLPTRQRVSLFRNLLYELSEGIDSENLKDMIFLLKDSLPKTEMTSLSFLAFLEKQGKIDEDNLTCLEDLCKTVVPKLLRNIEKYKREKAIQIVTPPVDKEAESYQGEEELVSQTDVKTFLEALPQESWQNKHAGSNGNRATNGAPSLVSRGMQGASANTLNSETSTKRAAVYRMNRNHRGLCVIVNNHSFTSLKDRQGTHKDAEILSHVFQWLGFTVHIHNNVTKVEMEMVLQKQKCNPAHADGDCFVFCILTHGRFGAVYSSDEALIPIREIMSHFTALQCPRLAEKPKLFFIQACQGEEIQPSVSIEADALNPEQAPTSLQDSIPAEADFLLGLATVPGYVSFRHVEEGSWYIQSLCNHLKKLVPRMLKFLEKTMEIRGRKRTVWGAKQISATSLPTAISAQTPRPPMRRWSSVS
Chain of UniProt Q8IX12 (Q8IX12 whole entry, looked up): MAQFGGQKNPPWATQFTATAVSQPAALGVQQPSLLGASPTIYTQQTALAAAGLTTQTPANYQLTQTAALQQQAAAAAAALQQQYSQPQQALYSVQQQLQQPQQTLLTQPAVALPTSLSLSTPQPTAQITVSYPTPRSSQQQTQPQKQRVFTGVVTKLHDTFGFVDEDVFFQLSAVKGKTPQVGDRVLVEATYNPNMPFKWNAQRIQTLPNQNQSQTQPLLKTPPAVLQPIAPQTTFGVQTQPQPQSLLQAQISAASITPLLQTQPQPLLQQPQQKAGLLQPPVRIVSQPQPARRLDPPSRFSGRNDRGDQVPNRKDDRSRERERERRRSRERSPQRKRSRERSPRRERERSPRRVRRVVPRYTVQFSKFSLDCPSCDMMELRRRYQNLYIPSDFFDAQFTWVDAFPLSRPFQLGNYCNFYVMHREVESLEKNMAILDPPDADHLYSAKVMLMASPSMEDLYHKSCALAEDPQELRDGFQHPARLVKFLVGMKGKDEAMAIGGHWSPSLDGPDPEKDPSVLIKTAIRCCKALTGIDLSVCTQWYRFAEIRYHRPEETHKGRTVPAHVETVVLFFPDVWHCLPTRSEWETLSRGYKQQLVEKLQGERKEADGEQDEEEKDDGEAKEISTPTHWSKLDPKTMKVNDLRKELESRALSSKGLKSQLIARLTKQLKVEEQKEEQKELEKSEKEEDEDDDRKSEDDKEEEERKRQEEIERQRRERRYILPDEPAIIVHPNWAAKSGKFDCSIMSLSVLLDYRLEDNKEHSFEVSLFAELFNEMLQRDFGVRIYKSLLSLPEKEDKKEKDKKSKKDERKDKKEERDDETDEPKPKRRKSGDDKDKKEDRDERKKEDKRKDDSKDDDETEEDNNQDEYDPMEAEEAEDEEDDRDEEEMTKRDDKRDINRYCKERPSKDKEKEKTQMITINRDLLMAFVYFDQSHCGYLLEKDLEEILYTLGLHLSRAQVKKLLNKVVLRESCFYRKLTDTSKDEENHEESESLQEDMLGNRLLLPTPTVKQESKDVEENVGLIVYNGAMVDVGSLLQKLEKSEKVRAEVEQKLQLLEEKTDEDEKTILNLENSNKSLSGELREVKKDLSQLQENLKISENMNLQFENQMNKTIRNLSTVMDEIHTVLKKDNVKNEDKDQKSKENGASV

As for CPSF6 isoform 2 (UniProt Q16630), the log2 fold change was -0.027 in [1]; -0.037 in test [2]; -0.01 in test [3]; 0.029 in test [4]; -0.008 with entinostat; -0.007 with vorinostat. Besides, the log2 fold change in the test with citarinostat was 0.004; with silmitasertib it was -0.225 (active); in test [5], -0.003; in [6], -0.179; in the test with entospletinib, 0.064.

In the case of CS (UniProt O75390), the log2 fold change in test [1] is -0.024; in test [2], -0.087; in test [3], -0.187; in [4] it was 0.007; with entinostat it was 0.001; with vorinostat, 0.064. Also, the log2 fold change with citarinostat was 0.012; with silmitasertib it was -0.039; in test [5], 0.003; in test [6] it was -0.068; in the test with entospletinib it was 0.005.

As for CDK16 isoform 2 (UniProt Q00536), the log2 fold change in test [1] is -0.07; in test [2], -0.091; in test [3], -0.104; in [4], -0.061; with entinostat, -0.041; in the test with vorinostat, -0.044. Moreover, the log2 fold change with citarinostat is 0.061; in the test with silmitasertib, 0.201; in test [5], 0.845 (active); in test [6], -0.006; with entospletinib it was -0.022.

With CLCN3 (UniProt P51790), the log2 fold change in test [1] was -0.019; in [2], -0.099; in test [3], -0.264; in test [4], -0.078; with entinostat it was -0.012; with vorinostat, -0.022. The log2 fold change with citarinostat was 0.011; with silmitasertib it was 0.011; in test [5] it was 0.038; in test [6], -0.01; with entospletinib it was -0.003.

As for CA8 (UniProt P35219), the log2 fold change is 0.035 in test [1]; -0.069 in test [2]; -0.167 in test [3]; -0.058 in [4]; 0.049 with entinostat; 0.025 with vorinostat. Besides, the log2 fold change with citarinostat is 0.108; with silmitasertib it was 0.029; in test [5], -0.142; in test [6], -0.027; in the test with entospletinib, 0.094.

For the target CDK11B (UniProt P21127), the log2 fold change in test [1] is -0.114; in test [2] it was -0.012; in [3], 0.031; in test [4], 0.006; with entinostat it was -0.111; with vorinostat, 0.064. The log2 fold change is -0.047 with citarinostat; -0.061 with silmitasertib; 0.072 in [5]; -0.301 in test [6]; 0.14 with entospletinib.

In the case of CLCN3 isoform 2 (UniProt P51790), the log2 fold change in test [1] is 0.013; in test [2], 0.014; in [3] it was -0.17; in [4], 0.024; with entinostat, 0.019; in the test with vorinostat it was 0.037. Also, the log2 fold change with citarinostat was -0.002; in the test with silmitasertib, -0.015; in test [5], -0.002; in test [6], 0.283; in the test with entospletinib, -0.039.

Regarding CASP10 isoform 4 (UniProt Q92851), the log2 fold change was -0.089 in test [1]; -0.058 in test [2]; -0.084 in [3]; -0.055 in [4]; -0.05 in the test with entinostat; 0.258 with vorinostat. The log2 fold change with citarinostat is 0.123; with silmitasertib it was 0.076; in test [5], 0.089; in test [6], -0.13; in the test with entospletinib, 0.06.

With COPS3 (UniProt Q9UNS2), the log2 fold change is 0 in test [1]; -0.034 in test [2]; -0.002 in [3]; 0.011 in test [4]; 0.002 with entinostat; -0.003 with vorinostat. The log2 fold change in the test with citarinostat was 0.014; in the test with silmitasertib it was -0.02; in [5], -0.021; in test [6], -0.019; with entospletinib, 0.011.

As for CCAR1 (UniProt Q8IX12), the log2 fold change in test [1] was 0; in test [2] it was -0.068; in [3], -0.198; in test [4], -0.035; with entinostat, 0.021; in the test with vorinostat, 0.067. Also, the log2 fold change was 0.018 in the test with citarinostat; -0.049 in the test with silmitasertib; -0.043 in test [5]; -0.016 in [6]; -0.015 with entospletinib.

Regarding CDC123 (UniProt O75794), the log2 fold change is -0.029 in [1]; 0.045 in test [2]; -0.077 in [3]; -0.01 in [4]; 0.026 with entinostat; 0.032 with vorinostat. The log2 fold change with citarinostat was 0.045; in the test with silmitasertib, -0.048; in [5] it was 0.011; in test [6], -0.056; with entospletinib, -0.081.

As for CDC37L1 (UniProt Q7L3B6), the log2 fold change in test [1] was -0.061; in test [2], -0.074; in [3], 0.018; in [4], 0.033; in the test with entinostat, -0.011; with vorinostat, -0.017. The log2 fold change in the test with citarinostat was -0.064; with silmitasertib it was 0.07; in [5] it was -0.022; in test [6], -0.102; with entospletinib, 0.042.

(Values after the supplement of paper PMC10849652.)
